Source: PubChem BioAssay (Broad Institute)
Vif inh = HIV Vif inhibition | HEK293T cells, Vif self-association by quenched fluorescence, imaging, 24 h | inhibition, % at 7.49 µM | 0.35% of 340,000 active | AID 602346; in the data active = inhibition above about 50%, passing the limit was not always enough; inconclusive = no clear call, values can overlap the other calls; inactive = below about 31%
Wnt act = Wnt/beta-catenin pathway activation; Wnt/beta-catenin reporter cell assay, activator, plate reader; activation, % at 9.35 µM; 1.2% of 300,000 active; AID 743398; in the data active = activation above about 30%, passing the limit was not always enough; inconclusive = no clear call, values can overlap the other calls
MITF act = increases MITF-driven TRPM1 promoter luciferase signal. SK-MEL-5 TRPM1-promoter luciferase, 24 h; % of positive control, neutral wells = 0. activation, % at 12.5 µM. 0.75% of 300,000 active;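 active = mean activation of at least 80% with every replicate also reaching 80%; inconclusive = mean reaches 80% but some replicate falls short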
PfHsp90 yeast 2 = inhibits growth of yeast expressing Plasmodium falciparum Hsp90. 0.32% of 310,000 active. S. cerevisiae expressing PfHsp90, BacTiter-Glo ATP, 48 h; yeast lacking PDR1 and PDR3 efflux regulators. AID 504621. inhibition, % at 9.4 µM;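 active = every replicate shows inhibition above about 80%, whatever the replicate mean, limit read from the data; inconclusive = mean inhibition reaches the set limit but some replicate falls short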
esBAF inh = SWI/SNF esBAF complex inhibition. mouse ES cells, Bmi1-luciferase knock-in reporter, 24 h; 100% = twice the neutral-well signal. reporter increase, % at 12.5 µM. 2% of 350,000 active. AID 602393; in the data active = activation above about 40%; inconclusive = no clear call, values can overlap the other calls;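 also: a rise in the Bmi1 reporter signal indicates esBAF inhibition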
Glyco luc inh = N-linked glycosylation inhibition | D54 ERlucT glycosylation luciferase reporter, 24 h; percent of 100 nM tunicamycin response | reporter increase, % at 12.5 µM | 0.23% of 360,000 active | AID 588692;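 active = mean luciferase reporter signal, scaled so untreated is 0 and the glycosylation-blocking control 100, at or above a set limit in every replicate; inconclusive = mean reaches the limit but not every replicate does; inactive = mean below the limit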;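 also: luciferase carries N-glycosylation sites so blocking glycosylation raises the light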
Numbers stand for hits; - = inactive; ? = inconclusive; . = no result shown. A selection: hits, their analogues and other compounds. The true share with any hit is near 3%.

SMILES	Vif inh	Wnt act	MITF act	PfHsp90 yeast 2	esBAF inh	Glyco luc inh
C(=N\Nc1nccc(-c2cccnc2)n1)/c1ccccc1	-	48.7	.	.	.	-
O=C(Nc1sc2c(c1C(=O)O)CCCCC2)c1ccccc1	-	-	-	-	.	-
Cc1occc1C(=O)N/N=C/c1ccc(-c2ccccc2)cc1	-	-	-	-	-	-
COCc1ccc(-c2c(-c3ccc(OC)cc3)oc(=O)c3cc(OC)c(OC)cc23)cc1	-	-	111	-	?	-
CCn1c(SCC(=O)N2CCC(C)CC2)nnc1-c1ccc(S(=O)(=O)N2CCN(C)CC2)cc1	-	.	.	.	-	-
Fc1ccc(-c2nnc(SCc3cccnc3)o2)cc1	-	.	-	-	.	-
C(=C\c1sc(Nc2ccccc2)n[n+]1-c1ccccc1)/c1ccccc1	-	-	-	-	-	-
Cc1ccnc(Nc2nc(-c3ccc(O)cc3)cs2)c1	-	-	-	-	49.8	-
CC(C)NC(=O)N1[C@H](CO)[C@H](c2ccc(C#CC3CCCCC3)cc2)[C@@H]1C#N	.	.	.	.	-	.
COc1ccc(CCNC(=O)c2ccc3ccccc3n2)cc1OC	-	-	-	-	-	-
O=C(Nc1ccc(C2SCCS2)cc1)c1ccccc1	-	49	.	.	.	-
CCSc1nnc(-c2ccc(Cl)cc2Cl)o1	-	.	-	-	-	-
COc1cc(C(=O)OCC#N)ccc1OCc1c(C)noc1C	-	-	-	-	-	31
CCN(CC)c1ccc2cc(-c3nc(-c4cc5ccccc5oc4=O)cs3)c(=O)oc2c1	-	-	-	-	.	-
O=[N+]([O-])c1ccc(/C=N/N2CCCCC2)cc1	-	-	106.0	-	76.5	-
O=C(C[C@@H]1CC[C@H]2[C@@H](COC[C@@H](O)CN2C(=O)Nc2cccc(F)c2)O1)NCCCN1CCOCC1	.	.	.	.	-	.
O=c1[nH]c(COc2ccc(Cl)cc2Br)nc2ccccc12	-	-	-	-	.	-
CC(=O)c1cc(F)ccc1OCC(=O)Nc1ccc2c(c1)OCO2	.	53	?	-	-	-
COc1cc(O)c(C(CC(=O)N2CCCC2)c2ccc(N(C)C)cc2)c(OC)c1 (stereo not given)	74.5	-	-	-	-	-
Cc1ccc(NC(=O)c2ccc3nc[nH]c3c2)cc1C	-	-	-	-	88.5	-
CCCCOC(=O)Nc1ccc2c(C)cc(=O)oc2c1	-	59.4	.	.	67.7	-
Cc1cc(NC(=S)Nc2ccc(C)c(Cl)c2)n[nH]1	-	?	90.7	-	.	-
CCN1C(=S)SC(=O)C1=C1C=C(C)OC(C)=C1	.	.	90.7	-	.	-
O=C(CNS(=O)(=O)c1ccc(F)cc1)Nc1ccccc1	-	-	-	-	-	-
COc1ccccc1CNc1nc2cc(-c3sccc3C)sc2c(=O)n1C	-	38	.	.	66	-
SMILES	Vif inh	Wnt act	MITF act	PfHsp90 yeast 2	esBAF inh	Glyco luc inh
COc1ccc(Nc2nnc(Cc3ccncc3)c3ccccc23)c(OC)c1	-	-	-	-	52	-
COc1ccc(OC)c2nc3c(C(=O)NCCN(C)C)cccc3nc12	-	-	-	-	.	91.1
C=CCn1c(C)nc2c(sc3nc4c(cc32)COC(C)(C)C4)c1=O	-	45.9	-	-	.	-
CCOc1cccc(/C=C/c2ccc3cccc(O)c3n2)c1OC	-	40	-	-	-	-
COC(=O)c1ccc(NC(=O)C2C3C=CC(O3)C2C(=O)O)cc1 (stereo not given)	-	.	-	-	56.8	-
O=C(CCC1CCCCC1)NCc1ccncc1	-	.	.	.	-	-
C[C@@]12CCC3[C@@](CCC4[C@@]3(C)CCC[C@@]4(C)C(=O)NC3CCCCC3)(CC1=O)C2 (stereo not given in full)	-	-	-	.	-	-
CN(C)/C=C/C(=O)/C=C/c1ccc(Cl)cc1	-	71	-	-	.	-
COc1ccccc1S(=O)(=O)N(C)C[C@@H]1Oc2ncc(-c3ccc(C)cc3)cc2C(=O)N([C@@H](C)CO)C[C@@H]1C	.	.	.	.	-	.
COc1ccc(/C=C(/NC(=O)c2ccccc2)C(=O)N2CCCC2)cc1OC	-	-	-	-	-	-
Cc1[nH]nc(SCC(=O)NC(C)c2ccccc2)c1[N+](=O)[O-] (stereo not given)	-	.	-	-	.	-
Cc1ccc([N+](=O)[O-])cc1-c1ccc(/C=C(\C#N)c2[nH]nc(N)c2C#N)o1	-	?	-	-	83	-
CCCCn1c(SCc2cccc([N+](=O)[O-])c2)nc2ccsc2c1=O	-	-	-	-	.	-
COc1cc(N2CCC(O)CC2)ccc1Nc1nnc(Cl)c(Nc2ccccc2S(C)(=O)=O)n1	-	.	-	-	-	-
O=C(Cn1nnc(-c2ccncc2)n1)Nc1ccc2c(c1)CCC2	-	-	-	-	-	-
COC(=O)c1cccc(C(=O)Nc2cnc3ccccc3c2)n1	-	.	-	-	59	-
CCc1ccc2[nH]c(C(=O)Nc3ccc(Br)c(C)n3)cc2c1	-	-	-	-	43.8	-
O=C(NCCCn1cccn1)c1cc(COc2ccccc2)on1	.	?	.	.	82	-
O=C(Nc1ccccc1C(=O)O)c1cccc(C(=O)Nc2ccccc2C(=O)O)c1	110	-	.	-	-	-
COc1cccc(/C=N/N2CCN(c3ccccc3OC)CC2)c1	-	.	107.6	-	?	-
CCN(CC)CCN(Cc1cc2cc3c(cc2[nH]c1=O)OCO3)C(=S)NCCOC	-	-	.	-	-	-
COc1ccc(CC(=O)NCC2CCCN(Cc3ccc(OC(F)(F)F)cc3)C2)cc1 (stereo not given)	-	-	.	-	-	-
COc1ccc2oc(=O)c(C(=O)Nc3cccc(C)c3)cc2c1	-	-	-	-	77.3	-
COc1ccc(OCc2cc(C(=O)N3CCSCC3)no2)c(Cl)c1	.	-	?	-	.	.
O=C(COC(=O)c1ccccc1NC(=O)c1ccco1)NCCC1=CCCCC1	-	.	-	-	63.1	-
SMILES	Vif inh	Wnt act	MITF act	PfHsp90 yeast 2	esBAF inh	Glyco luc inh
CCCOc1ccc(OCCSc2nnc(N)s2)cc1	-	.	-	-	52.7	-
COc1ccc2ncc(OC(C)=O)cc2c1	-	-	-	-	.	-
COCCCn1c(=O)/c(=C\c2ccccc2OC(F)F)s/c1=C(/C#N)C(N)=O	139	-	-	-	-	-
COc1cc(C(=O)Nc2sc3c(c2C(=O)O)CCC(C)C3)cc(OC)c1OC (stereo not given)	122.3	-	-	-	-	-
CC(=O)c1c(C)[nH]c(C(=O)Nc2nccs2)c1C	-	-	-	.	-	-
COc1ccc(NC(=O)C2Cc3cccc(OC)c3O/C2=N\O)cc1 (stereo not given)	-	-	-	-	-	-
O=C(OCC(=O)N1CCN(C(=O)c2ccco2)CC1)c1cn(-c2ccccc2)nc1-c1ccccc1	-	.	-	-	-	-
CCOC(=O)[C@H](CCc1ccccc1)N[C@@H](C)C(=O)N1Cc2ccccc2C[C@H]1C(=O)O	-	-	-	-	-	-
Cc1nn(-c2ccccc2)nc1C(=O)NNC(=O)c1ccc(C(F)(F)F)cc1	-	-	-	-	-	-
